Compound activity (PubChem BioAssay)
Sampled rows, rich in hits. Any-hit rate of the full collection: about 8%.
SW480 rereplic: induces DNA re-replication in SW480 colon adenocarcinoma cells. AID 624297. hit rate 1.8% among 340,000. SW480 DNA re-replication, Hoechst DNA content imaging, 48 h. Potency, µM (doses to about 46.1 µM), inactives show at the highest dose re-replication activation, usual class: activators; also: % of control where 0% means no effect; nearly all actives have a fitted effect of over 55% in size
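Treated cells incubate 48 hr (37 C, 5% CO2), are stained 40 min with Hoechst, and nuclear fluorescence is enumerated; a rise in nuclei with high DNA signal marks re-replication.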
KB-3-1 tox: kills parental KB-3-1 adenocarcinoma cells; KB-3-1 viability, CellTiter-Glo ATP luminescence, 72 h; Potency, µM (titrated, usually from 46.1 µM), usual class: cytotoxic; hit rate 1.4% among 400,000; AID 1347075; also: % is scaled to controls: 0 for no effect and ±100 for the full control effect; nearly all actives have a fitted effect of over 60% in size
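72 h, 37 °C compound treatment of KB-3-1 parental cells; CellTiter-Glo added, 10 min, luminescence read. Data corrected against DMSO-only plates and normalized before curve fitting.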
KB-V1 MDR tox: KB-V1 MDR subline cytotoxicity. KB-V1 MDR cells viability, CellTiter-Glo, 72 h. Potency, µM (series often up to 46.1 µM), hits mostly cytotoxic. hit rate 3.4% among 400,000. AID 1347076; also: % is scaled to controls: 0 for no effect and ±100 for the full control effect; nearly all actives have a fitted effect of over 60% in size
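Readout: CellTiter-Glo luminescence, 10 min after addition. Cells: KB-V1 MDR subline, 72 h at 37 degrees C with compound. Analysis: corrected, normalized data fitted to concentration-effect curves.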
HT1080NT lethal: kills 2HG-producing HT-1080-NT fibrosarcoma cells. HT-1080-NT fibrosarcoma viability, CellTiter-Glo ATP luminescence, 48 h. Potency, µM (titrated, usually from 46.1 µM), for inactives: top-dose activity, negative = less viability, hits mostly cytotoxic. hit rate 1.6% among 360,000. AID 686970;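 also: NT is the 2HG producing partner of a matched IDH1 knockdown line; 0% = DMSO-treated cells and -100% = media-only wells without cells; nearly all actives have a fitted effect of over 55% in size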
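HT-1080-NT; 750 cells/well; 5% FBS RPMI; 48 h compound, 37 degrees C; CellTiter-Glo luminescence; curve fitting and curve-class assignment.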
MCF10A rerep: DNA re-replication induction in MCF 10a cells; MCF 10A DNA re-replication, Hoechst nuclear intensity, 48 h; Potency, µM (top dose mostly 46.1 µM), for the others: at the highest dose activity, positive = re-replication, hits mostly activators; hit rate 2.9% among 350,000; also: % of control where 0% means no effect; nearly all actives have a fitted effect of over 50% in size
HT1080 IDH1KD tx: toxicity to HT-1080 IDH1 knockdown cells (counter line); HT-1080 IDH1 knockdown viability, ATP luminescence, 48 h; Potency, µM (top dose mostly 46.1 µM), for the others: at the highest dose activity, negative = toxicity, actives largely listed as cytotoxic; hit rate 2% among 360,000;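 also: 0% = DMSO wells and -100% = cell-free medium wells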
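Assay cells: HT-1080 with IDH1 knockdown, 750 per well, RPMI/5% FBS. Exposure: 48 h at 37 °C following 2 h pre-incubation. Read: CellTiter-Glo luminescence; fitted concentration-response, curve class assigned.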
Numbers without * were called inactive; i = inactive; ? = inconclusive; / = no result shown; [ ] = dose if it differs, or a comment. Calls follow the shape of the dose curve; as a rule, active = well fitted curve in the direction sought with a large enough effect; inconclusive = small, poorly fitted or top-dose-only effect, or another doubt; inactive = no such curve, though single readings can be large; an effect the other way counts as inactive or inconclusive. Potency is read from the fitted curve at half-maximal effect.

SMILES	SW480 rereplic	KB-3-1 tox	KB-V1 MDR tox	HT1080NT lethal	MCF10A rerep	HT1080 IDH1KD tx
COc1ccc2[nH]cc(CCN3C(=O)CCC3=O)c2c1	2%	i	?	17%	-3%	20%
CSc1nc2cc(Oc3cccc(Cl)c3Cl)c(Cl)cc2[nH]1	10%	i	i	9.2µM*	9.2µM*	?
CCOc1ccc(Nc2nc(N)c([N+](=O)[O-])c(N3CCN(CC)CC3)n2)cc1	2%	i	i	-24%	-1%	-13%
COc1cccc(C(=O)NCC(=O)OCC(=O)c2ccccc2)c1	-5%	i	i	0%	-1%	-2%
O=S(=O)(c1ccccc1)c1nc(-c2ccc(F)cc2)oc1NCc1ccccc1	/	i	i	/	/	/
CN(C)c1ccc(/C=N/NC(=O)C(=O)/C=C2\NC3(CCCC3)Cc3ccccc32)cc1	-4%	i	18µM*	-4%	22%	-16%
COc1ccccc1CNc1nc(NCCOc2ccccc2)c2sccc2n1	/	?	21µM*	?	/	?
C[C@H](CO)N1C[C@H](C)[C@@H](CN(C)CC2CCCCC2)Oc2ccc(NC(=O)CCN3CCOCC3)cc2C1=O	-2%	i	i	-2%	2%	8%
CCc1nnc(NC(=O)c2cc(-c3ccco3)nc3ccccc23)s1	3%	i	i	-13%	?	0%
CCCCOc1cc(NCc2ccccc2)c2ncn(C(C)C)c2c1	1%[9.22 µM]	?	?	-27%	?	?
O=C(CO/N=C/c1ccc(OC(F)F)cc1)NCc1cccs1	-8%	i	?	6%	2%	10%
O=C(CCc1ccccc1)N1CCCN(C(=O)CCc2ccccc2)CC1	60%	i	21µM*	13%	-13%	9%
CC(C)=CCN1CCN(Cc2ccc(C#CC(C)(C)O)s2)CC1CCO (stereo unspecified)	-11%	i	i	8%	6%	6%
CCOC(=O)[C@]12CCC=C1N(Cc1ccc(Cl)cc1Cl)C(=O)[C@H](CC(=O)NCc1ccc(C)o1)C2	/	?	i	?	/	?
COCCCn1c2nc3ccccc3nc2c2c(=O)n(CC3CCCO3)cnc21 (stereo unspecified)	3%	i	i	1%	6%	4%
C=C1C(=O)O[C@@H]2[C@@H]1CC/C(C)=C\CC[C@@]1(C)O[C@H]21	7%	/	/	/	12µM*	/
Cc1ccccc1-n1ncc2c(SCC(=O)N3c4ccccc4CC3C)ncnc21 (stereo unspecified)	?	i	9.2µM*	?	10%	?
CC(C)=C1C2CCC1C1C(=O)N(CCc3ccccc3)C(=O)C21 (stereo unspecified)	-118%	i	10µM*	10%	22%	20%
COc1cc(C(Nc2ccccn2)c2ccc3ccc(C)nc3c2O)cc(OC)c1O (stereo unspecified)	21µM*	?	16µM*	-29%	13µM*	15µM*
CCOC(=O)Cc1nc2ccccc2[nH]1	2µM*	i	i	18%	5µM*	1%
C[N+](C)(C)CCCCCC[N+](C)(C)C	-1%	i	i	?	0%	7%
Cc1ccc(OCC(=O)Nc2ccc(-c3nc4ccccc4o3)cc2)c(C)c1	/	i	i	/	/	/
CC(=O)Nc1cc(-c2ccc(N3CCN(C)CC3)cc2)cn2c(-c3ccccc3)cnc12	/	i	i	?	/	21µM*
CCOC(=O)N(C)c1c(CC)nc2c(OCc3ccccc3C)cccn12	/	?	16µM*	4%	/	5%
Cc1cc(/C=C2\SC(=Nc3ccc(F)cc3)NC2=O)c(C)n1-c1ccc(S(N)(=O)=O)cc1	8.2µM*	6.5µM*	i	6.5µM*	1.6µM*	5.2µM*
SMILES	SW480 rereplic	KB-3-1 tox	KB-V1 MDR tox	HT1080NT lethal	MCF10A rerep	HT1080 IDH1KD tx
COc1cc(/C=N/N2CCOCC2)ccc1OCc1ccc(Cl)cc1	1%	i	i	1%	29%	-2%
COc1cc(NC(=S)N2CCN(CCO)CC2)cc(OC)c1	0%	i	i	5%	-19%	-2%
CCc1ccc(OCCCC(=O)Nc2cccc(C(=O)O)c2)cc1	23µM*	i	i	15%	6%	-6%
Cn1c(Cn2c(=O)sc3ccccc32)nnc1SCC(=O)N1CCN(c2ccccc2)CC1	3%	i	i	-1%	-2%	0%
CCc1ccc(Nc2cnn(-c3nc4ccccc4s3)c(=O)c2Cl)cc1	-4%	i	13µM*	-8%	8%	1%
COc1ccc(S(=O)(=O)N2CCC3(CC2)OCCO3)cc1	-1%	i	i	7%	-2%	21%
Nc1c(Cl)ncnc1N/N=C/c1cccnc1	-57%	i	i	-2%	3.7µM*	0%
COc1cc(-c2nc3ccccn3c2NCc2ccccc2)ccc1SC1CCCCC1	29%	?	?	?	26µM*	?
O=C(Nc1ccc(Cl)cn1)c1cccc(F)c1	10µM*	6.5µM*	3.7µM*	?	13µM*	8.2µM*
Cc1ccccc1NC(=S)NC(C)CCc1ccccc1 (stereo unspecified)	6%	i	i	-1%	-2%	8%
CCn1c(C)c(C(C)=O)c(N2CCCCC2)nc1=S	-1%	i	i	5%	0%	4%
CCOc1ccc(-c2cc(C(=O)N3CCN(C)CC3)c3ccccc3n2)cc1	1%	i	i	6%	-3%	1%
C=CCOC(=O)c1sc(NC(=O)c2ccc(OC)cc2)nc1C	0%	i	i	?	10%	1.8µM*
C1NNCC12CNNC2	/	/	/	?	/	0%
CN(Cc1cccs1)C(=O)COc1cccc2c1OC(C)(C)C2	1%	i	18µM*	5%	-4%	12%
COC(=O)c1ccccc1NC(=O)c1ccc(-c2cccc(Cl)c2)o1	-6%	i	i	24%	-2%	12%
CCOc1cc(C(=O)NN=C2CCCC2)cc(OCC)c1OCC	?	i	i	?	16µM*	?
CCOC(=O)c1c(-c2ccccc2)csc1NC(=O)CSc1nc(N)cc(N)n1	-20%	6.5µM*	3.3µM*	6%	?	-20%
O=C1C(=O)c2ccccc2C(O)=C1CCCCl	-8%	?	?	16µM*	?	?
